Reference: ChEMBL document CHEMBL2218924, “A broad activity screen in support of a chemogenomic map for kinase signalling research and drug discovery” (Biochem J, 2013)

Legend:
[1] = biological target: Ephrin type-A receptor 4 (Homo sapiens) (UniProt P54764); conditions: at 1 µM
[2] = biological target: Ephrin type-A receptor 4 (Homo sapiens) (UniProt P54764); conditions: at 10 µM
[3] = biological target: Ephrin type-A receptor 5 (Homo sapiens) (UniProt P54756); conditions: at 1 µM
[4] = biological target: Ephrin type-A receptor 5 (Homo sapiens) (UniProt P54756); conditions: at 10 µM
[5] = biological target: Ephrin type-A receptor 7 (Homo sapiens) (UniProt Q15375); conditions: at 10 µM
Sequence of Ephrin type-A receptor 7 (Homo sapiens) (Q15375 28-998 limits assumed): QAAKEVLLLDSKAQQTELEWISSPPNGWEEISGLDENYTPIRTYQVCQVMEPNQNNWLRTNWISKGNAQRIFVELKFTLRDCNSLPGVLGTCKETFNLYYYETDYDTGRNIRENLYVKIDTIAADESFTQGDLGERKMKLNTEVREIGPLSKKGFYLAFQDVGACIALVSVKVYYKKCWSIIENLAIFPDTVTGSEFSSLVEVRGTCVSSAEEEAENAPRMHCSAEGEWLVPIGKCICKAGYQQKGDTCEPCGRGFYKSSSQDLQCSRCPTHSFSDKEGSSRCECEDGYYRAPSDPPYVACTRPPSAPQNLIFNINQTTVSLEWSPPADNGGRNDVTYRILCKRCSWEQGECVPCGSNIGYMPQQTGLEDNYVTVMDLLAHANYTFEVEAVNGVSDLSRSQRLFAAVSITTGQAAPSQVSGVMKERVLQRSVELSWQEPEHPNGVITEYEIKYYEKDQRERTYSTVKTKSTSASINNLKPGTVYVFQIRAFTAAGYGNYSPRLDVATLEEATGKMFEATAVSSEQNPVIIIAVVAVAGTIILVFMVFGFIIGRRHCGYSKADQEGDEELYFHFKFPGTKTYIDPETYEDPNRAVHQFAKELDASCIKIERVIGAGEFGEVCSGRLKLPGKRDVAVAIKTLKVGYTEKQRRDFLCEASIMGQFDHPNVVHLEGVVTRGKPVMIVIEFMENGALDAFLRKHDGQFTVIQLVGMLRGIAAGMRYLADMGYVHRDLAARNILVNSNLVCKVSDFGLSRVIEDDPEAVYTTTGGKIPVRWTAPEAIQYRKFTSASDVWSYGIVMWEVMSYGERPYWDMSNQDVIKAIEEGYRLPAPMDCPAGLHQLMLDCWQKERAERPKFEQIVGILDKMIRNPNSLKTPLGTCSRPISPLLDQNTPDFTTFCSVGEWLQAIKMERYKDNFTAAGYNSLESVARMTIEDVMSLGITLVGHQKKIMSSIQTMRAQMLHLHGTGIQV

[6] = biological target: T1, Ephrin type-B receptor 1 (Homo sapiens) (UniProt P54762); conditions: at 1 µM
T1 sequence (whole entry): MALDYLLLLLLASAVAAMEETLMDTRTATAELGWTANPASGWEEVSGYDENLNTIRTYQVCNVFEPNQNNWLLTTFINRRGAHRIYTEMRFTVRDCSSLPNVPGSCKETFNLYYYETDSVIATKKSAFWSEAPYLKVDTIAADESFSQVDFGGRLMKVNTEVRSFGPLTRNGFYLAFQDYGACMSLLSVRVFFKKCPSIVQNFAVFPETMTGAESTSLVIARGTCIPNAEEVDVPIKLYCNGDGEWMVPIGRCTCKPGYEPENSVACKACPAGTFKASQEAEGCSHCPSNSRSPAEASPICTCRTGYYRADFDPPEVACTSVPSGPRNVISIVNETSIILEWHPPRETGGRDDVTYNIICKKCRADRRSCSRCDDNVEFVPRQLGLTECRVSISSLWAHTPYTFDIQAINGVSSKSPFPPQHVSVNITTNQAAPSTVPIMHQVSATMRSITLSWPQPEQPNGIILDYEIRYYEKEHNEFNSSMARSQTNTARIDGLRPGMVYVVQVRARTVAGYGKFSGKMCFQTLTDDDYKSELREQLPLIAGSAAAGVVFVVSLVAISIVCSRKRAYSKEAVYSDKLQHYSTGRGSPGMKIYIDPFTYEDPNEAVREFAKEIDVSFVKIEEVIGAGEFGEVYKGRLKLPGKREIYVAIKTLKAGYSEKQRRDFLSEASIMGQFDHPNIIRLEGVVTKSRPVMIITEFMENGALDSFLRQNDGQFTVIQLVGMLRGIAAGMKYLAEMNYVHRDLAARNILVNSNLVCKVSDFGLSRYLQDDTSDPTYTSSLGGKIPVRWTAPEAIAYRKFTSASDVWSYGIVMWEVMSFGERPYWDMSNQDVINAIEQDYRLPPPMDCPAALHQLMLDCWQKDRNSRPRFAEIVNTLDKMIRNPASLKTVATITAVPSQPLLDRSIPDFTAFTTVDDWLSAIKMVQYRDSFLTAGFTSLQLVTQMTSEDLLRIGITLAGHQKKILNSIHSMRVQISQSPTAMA

[7] = biological target: T1, Ephrin type-B receptor 1 (Homo sapiens); conditions: at 10 µM
[8] = biological target: T2, Ephrin type-B receptor 2 (Homo sapiens) (UniProt P29323); conditions: at 1 µM
T2 sequence (whole entry): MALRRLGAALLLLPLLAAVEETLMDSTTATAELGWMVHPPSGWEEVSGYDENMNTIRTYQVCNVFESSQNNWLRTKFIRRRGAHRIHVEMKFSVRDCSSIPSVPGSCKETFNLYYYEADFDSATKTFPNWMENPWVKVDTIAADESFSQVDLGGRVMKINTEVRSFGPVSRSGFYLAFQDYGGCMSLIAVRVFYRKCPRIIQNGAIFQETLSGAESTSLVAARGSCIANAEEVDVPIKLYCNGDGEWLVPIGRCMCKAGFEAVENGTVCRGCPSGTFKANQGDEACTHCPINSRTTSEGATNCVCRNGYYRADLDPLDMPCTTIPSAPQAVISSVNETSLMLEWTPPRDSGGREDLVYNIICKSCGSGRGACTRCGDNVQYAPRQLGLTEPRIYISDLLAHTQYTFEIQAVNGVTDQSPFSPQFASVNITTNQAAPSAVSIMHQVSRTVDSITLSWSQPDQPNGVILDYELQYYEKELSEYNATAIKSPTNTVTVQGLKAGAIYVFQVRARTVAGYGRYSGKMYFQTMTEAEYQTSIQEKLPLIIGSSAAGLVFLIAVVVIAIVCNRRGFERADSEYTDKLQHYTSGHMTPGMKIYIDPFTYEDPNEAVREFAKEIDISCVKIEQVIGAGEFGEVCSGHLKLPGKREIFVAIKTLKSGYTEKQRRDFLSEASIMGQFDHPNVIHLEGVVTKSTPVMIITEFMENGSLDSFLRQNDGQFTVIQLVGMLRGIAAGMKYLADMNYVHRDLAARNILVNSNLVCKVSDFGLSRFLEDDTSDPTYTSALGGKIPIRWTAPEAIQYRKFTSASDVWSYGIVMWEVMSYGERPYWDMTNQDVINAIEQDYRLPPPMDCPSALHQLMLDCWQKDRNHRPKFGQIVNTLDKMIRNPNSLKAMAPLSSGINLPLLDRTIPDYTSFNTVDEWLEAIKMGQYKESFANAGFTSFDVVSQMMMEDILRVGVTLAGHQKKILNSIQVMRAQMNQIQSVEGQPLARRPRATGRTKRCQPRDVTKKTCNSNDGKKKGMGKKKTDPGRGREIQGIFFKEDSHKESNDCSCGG

[9] = biological target: T2, Ephrin type-B receptor 2 (Homo sapiens); conditions: at 10 µM
[10] = biological target: T3, Ephrin type-B receptor 3 (Homo sapiens) (UniProt P54753); conditions: at 1 µM
T3 sequence (whole entry): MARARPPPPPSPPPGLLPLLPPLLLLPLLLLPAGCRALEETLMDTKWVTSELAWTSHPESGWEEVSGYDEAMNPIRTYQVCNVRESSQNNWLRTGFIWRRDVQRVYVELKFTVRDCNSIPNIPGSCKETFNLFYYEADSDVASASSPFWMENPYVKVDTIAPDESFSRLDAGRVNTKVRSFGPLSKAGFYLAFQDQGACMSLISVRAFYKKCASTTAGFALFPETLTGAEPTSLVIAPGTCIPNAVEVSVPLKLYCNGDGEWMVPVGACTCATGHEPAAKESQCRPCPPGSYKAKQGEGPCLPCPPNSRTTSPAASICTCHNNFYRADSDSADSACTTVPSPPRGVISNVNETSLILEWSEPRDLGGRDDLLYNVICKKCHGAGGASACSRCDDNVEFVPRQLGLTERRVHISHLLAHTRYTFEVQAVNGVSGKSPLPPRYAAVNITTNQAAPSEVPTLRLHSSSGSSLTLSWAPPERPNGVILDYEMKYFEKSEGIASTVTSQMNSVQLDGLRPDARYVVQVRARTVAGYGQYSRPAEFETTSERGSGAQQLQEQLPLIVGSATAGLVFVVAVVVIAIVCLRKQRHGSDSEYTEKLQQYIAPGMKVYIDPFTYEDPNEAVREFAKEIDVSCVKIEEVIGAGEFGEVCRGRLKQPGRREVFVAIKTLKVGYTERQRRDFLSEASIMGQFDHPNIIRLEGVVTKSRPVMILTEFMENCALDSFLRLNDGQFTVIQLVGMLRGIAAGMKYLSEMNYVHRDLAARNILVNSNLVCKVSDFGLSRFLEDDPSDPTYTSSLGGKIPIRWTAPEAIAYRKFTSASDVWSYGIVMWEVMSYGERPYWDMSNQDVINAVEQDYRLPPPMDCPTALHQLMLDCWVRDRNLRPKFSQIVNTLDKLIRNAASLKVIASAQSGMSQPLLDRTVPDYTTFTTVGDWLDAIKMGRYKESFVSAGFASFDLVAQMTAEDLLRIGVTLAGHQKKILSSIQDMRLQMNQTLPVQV

[11] = biological target: T3, Ephrin type-B receptor 3 (Homo sapiens); conditions: at 10 µM
[12] = biological target: T4, Ephrin type-B receptor 4 (Homo sapiens) (UniProt P54760); conditions: at 10 µM
T4 sequence (whole entry): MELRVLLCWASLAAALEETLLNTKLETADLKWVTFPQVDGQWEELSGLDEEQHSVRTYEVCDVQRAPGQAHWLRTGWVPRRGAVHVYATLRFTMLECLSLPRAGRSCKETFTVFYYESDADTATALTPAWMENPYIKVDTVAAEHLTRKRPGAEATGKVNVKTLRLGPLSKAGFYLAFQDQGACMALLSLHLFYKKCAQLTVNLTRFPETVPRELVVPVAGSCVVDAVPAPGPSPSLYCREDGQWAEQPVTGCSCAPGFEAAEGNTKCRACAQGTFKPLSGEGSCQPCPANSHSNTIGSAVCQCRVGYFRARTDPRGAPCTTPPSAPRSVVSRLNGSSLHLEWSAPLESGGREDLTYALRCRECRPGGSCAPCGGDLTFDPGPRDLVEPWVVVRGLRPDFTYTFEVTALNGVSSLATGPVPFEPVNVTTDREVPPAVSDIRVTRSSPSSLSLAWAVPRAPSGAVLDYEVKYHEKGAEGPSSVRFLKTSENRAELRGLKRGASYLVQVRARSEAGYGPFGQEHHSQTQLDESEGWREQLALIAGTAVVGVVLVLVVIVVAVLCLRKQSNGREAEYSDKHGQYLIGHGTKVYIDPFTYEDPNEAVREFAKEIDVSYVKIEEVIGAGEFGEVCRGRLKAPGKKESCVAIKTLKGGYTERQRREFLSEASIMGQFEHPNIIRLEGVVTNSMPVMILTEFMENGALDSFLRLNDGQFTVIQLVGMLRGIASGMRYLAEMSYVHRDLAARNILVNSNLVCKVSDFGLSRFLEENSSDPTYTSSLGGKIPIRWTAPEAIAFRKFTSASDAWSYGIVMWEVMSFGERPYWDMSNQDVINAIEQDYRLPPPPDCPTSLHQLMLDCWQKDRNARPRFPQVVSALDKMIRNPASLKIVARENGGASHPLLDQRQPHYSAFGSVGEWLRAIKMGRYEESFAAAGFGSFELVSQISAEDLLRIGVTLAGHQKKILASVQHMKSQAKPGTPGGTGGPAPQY

[13] = biological target: Receptor tyrosine-protein kinase erbB-4 (Homo sapiens) (UniProt Q15303); conditions: at 1 µM
Sequence of Receptor tyrosine-protein kinase erbB-4 (Homo sapiens) (Q15303 whole entry): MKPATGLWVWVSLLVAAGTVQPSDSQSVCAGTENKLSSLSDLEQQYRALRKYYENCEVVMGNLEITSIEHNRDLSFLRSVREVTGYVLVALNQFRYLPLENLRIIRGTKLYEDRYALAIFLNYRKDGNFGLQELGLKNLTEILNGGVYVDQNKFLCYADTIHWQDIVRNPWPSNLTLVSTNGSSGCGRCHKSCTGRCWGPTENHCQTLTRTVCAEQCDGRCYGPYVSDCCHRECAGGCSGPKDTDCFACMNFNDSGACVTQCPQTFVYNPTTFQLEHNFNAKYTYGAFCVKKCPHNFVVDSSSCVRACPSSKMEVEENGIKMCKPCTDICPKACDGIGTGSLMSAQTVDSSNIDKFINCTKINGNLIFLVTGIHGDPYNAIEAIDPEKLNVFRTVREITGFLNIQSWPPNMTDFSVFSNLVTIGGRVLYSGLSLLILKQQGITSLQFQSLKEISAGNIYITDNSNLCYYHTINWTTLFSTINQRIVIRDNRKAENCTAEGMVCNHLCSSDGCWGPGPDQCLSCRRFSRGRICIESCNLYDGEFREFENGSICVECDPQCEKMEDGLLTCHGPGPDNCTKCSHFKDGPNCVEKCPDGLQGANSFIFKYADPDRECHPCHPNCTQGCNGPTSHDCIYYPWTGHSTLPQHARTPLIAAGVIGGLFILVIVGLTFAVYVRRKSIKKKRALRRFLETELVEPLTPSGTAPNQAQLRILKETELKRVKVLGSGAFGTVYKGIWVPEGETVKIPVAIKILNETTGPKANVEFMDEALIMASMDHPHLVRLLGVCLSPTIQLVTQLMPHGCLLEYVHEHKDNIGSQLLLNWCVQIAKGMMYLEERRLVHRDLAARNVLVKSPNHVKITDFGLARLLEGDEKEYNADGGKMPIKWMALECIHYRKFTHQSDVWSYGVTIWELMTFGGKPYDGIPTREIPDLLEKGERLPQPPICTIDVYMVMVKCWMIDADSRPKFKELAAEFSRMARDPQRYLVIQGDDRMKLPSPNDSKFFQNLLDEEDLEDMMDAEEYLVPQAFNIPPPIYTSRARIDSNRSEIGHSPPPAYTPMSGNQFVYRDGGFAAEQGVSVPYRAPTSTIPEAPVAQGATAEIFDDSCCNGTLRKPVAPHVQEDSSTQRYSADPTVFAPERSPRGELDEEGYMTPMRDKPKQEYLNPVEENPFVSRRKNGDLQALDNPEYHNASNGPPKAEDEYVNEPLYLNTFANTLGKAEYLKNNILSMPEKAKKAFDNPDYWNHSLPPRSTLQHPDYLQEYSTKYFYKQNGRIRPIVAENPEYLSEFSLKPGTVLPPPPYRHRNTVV

[14] = biological target: Receptor tyrosine-protein kinase erbB-4 (Homo sapiens) (UniProt Q15303); conditions: at 10 µM

Sequence of Ephrin type-A receptor 5 (Homo sapiens) (P54756 whole entry): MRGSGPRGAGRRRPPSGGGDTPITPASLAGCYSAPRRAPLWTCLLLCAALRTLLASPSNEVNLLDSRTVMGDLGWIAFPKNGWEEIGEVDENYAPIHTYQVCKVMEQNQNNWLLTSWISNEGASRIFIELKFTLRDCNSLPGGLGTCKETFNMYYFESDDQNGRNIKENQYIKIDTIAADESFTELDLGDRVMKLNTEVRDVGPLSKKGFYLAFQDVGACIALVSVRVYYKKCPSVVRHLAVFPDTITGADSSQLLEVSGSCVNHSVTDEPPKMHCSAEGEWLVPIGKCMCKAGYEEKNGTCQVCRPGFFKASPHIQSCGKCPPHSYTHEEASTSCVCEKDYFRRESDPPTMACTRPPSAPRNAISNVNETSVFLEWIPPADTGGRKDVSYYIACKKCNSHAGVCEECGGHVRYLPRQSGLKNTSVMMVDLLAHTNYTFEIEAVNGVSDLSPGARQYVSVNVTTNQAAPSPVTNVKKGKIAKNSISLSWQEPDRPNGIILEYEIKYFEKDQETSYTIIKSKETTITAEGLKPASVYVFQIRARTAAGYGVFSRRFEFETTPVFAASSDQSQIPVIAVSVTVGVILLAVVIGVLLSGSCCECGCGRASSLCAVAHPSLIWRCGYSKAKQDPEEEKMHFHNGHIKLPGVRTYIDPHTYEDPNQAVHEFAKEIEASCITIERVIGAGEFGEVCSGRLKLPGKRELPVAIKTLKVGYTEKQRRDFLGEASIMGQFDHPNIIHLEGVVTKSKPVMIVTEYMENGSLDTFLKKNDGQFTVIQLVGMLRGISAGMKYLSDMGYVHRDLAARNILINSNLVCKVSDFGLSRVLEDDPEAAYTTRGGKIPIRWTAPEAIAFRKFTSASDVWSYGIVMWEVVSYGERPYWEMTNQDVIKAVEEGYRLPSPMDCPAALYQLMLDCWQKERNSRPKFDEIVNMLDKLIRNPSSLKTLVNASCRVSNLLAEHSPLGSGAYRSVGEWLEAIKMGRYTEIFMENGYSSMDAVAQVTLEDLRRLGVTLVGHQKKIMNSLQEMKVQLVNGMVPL
Sequence of Ephrin type-A receptor 4 (Homo sapiens) (P54764 whole entry): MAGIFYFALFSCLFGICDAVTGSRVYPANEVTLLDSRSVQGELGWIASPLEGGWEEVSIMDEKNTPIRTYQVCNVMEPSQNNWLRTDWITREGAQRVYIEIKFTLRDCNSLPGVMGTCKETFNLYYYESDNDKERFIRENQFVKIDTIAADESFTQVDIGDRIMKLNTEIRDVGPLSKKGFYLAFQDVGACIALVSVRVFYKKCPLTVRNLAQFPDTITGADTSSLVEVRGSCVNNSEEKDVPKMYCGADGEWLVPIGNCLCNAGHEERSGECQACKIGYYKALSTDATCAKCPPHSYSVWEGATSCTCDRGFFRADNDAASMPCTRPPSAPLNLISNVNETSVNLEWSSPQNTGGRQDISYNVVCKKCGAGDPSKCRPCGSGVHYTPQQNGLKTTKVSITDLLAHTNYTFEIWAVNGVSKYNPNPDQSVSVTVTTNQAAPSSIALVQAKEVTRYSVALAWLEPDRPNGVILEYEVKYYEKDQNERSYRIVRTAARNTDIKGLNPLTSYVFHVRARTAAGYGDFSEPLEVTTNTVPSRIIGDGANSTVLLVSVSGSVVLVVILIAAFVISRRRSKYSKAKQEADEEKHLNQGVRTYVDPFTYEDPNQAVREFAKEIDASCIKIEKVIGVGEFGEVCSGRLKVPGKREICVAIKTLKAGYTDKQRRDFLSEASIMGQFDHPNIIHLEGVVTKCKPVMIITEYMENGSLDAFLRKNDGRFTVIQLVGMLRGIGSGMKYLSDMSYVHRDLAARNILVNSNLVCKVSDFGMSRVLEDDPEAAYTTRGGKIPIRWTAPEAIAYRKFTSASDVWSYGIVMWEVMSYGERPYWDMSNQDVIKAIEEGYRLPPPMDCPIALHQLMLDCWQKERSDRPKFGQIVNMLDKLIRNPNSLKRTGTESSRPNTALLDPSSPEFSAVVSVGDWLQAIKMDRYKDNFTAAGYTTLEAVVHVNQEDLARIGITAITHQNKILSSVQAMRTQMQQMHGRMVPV

SMILES: COc1ccc(CNC(=O)Nc2ncc([N+](=O)[O-])s2)cc1
- residual activity [1]: 100%
- residual activity [2]: 102%
- residual activity [3]: 114%
- residual activity [4]: 102%
- residual activity [5]: 80%
- residual activity [6]: 111%
- residual activity [7]: 80%
- residual activity [8]: 105%
- residual activity [9]: 117%
- residual activity [10]: 117% (inactive)
- residual activity [11]: 105%
- residual activity [12]: 78%
- residual activity [13]: 43%
- residual activity [14]: 33%
